# Values without a mark were called inactive. Active and inactive are the calls of the source. Cut-off read from the data, not from the text of the source, unless noted: active = inhibition above about 36%; inactive = the rest.
# Legend:
# [1] = tested on: transactivating tegument protein VP16 (Human herpesvirus 1); assay: compounds suppressing VP16-driven luciferase signal – cell-based, luminescence, single concentration, counter-screen for SRC2 inhibitor project (AID 652007); conditions: cell-based VP16 transactivation luciferase reporter, at 8.9 µM, active compounds read high
# [2] = target: Nuclear receptor coactivator 2 (Homo sapiens) (UniProt Q15596); assay: inhibition of GAL4-SRC2 driven luciferase expression – cell-based, luminescence, HEK293, triplicate, confirmation (AID 652008;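 active = mean inhibition above 46.5%, the solvent-only control mean plus 3 SD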;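 note: 0% = DMSO-treated cells and 100% = Gossypol at 36 µM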); conditions: HEK293 GAL4-SRC2 luciferase reporter, at 8.9 µM, active compounds read high
# Chain of Nuclear receptor coactivator 2 (Homo sapiens) (Q15596 whole entry, looked up, the tested form may be a part): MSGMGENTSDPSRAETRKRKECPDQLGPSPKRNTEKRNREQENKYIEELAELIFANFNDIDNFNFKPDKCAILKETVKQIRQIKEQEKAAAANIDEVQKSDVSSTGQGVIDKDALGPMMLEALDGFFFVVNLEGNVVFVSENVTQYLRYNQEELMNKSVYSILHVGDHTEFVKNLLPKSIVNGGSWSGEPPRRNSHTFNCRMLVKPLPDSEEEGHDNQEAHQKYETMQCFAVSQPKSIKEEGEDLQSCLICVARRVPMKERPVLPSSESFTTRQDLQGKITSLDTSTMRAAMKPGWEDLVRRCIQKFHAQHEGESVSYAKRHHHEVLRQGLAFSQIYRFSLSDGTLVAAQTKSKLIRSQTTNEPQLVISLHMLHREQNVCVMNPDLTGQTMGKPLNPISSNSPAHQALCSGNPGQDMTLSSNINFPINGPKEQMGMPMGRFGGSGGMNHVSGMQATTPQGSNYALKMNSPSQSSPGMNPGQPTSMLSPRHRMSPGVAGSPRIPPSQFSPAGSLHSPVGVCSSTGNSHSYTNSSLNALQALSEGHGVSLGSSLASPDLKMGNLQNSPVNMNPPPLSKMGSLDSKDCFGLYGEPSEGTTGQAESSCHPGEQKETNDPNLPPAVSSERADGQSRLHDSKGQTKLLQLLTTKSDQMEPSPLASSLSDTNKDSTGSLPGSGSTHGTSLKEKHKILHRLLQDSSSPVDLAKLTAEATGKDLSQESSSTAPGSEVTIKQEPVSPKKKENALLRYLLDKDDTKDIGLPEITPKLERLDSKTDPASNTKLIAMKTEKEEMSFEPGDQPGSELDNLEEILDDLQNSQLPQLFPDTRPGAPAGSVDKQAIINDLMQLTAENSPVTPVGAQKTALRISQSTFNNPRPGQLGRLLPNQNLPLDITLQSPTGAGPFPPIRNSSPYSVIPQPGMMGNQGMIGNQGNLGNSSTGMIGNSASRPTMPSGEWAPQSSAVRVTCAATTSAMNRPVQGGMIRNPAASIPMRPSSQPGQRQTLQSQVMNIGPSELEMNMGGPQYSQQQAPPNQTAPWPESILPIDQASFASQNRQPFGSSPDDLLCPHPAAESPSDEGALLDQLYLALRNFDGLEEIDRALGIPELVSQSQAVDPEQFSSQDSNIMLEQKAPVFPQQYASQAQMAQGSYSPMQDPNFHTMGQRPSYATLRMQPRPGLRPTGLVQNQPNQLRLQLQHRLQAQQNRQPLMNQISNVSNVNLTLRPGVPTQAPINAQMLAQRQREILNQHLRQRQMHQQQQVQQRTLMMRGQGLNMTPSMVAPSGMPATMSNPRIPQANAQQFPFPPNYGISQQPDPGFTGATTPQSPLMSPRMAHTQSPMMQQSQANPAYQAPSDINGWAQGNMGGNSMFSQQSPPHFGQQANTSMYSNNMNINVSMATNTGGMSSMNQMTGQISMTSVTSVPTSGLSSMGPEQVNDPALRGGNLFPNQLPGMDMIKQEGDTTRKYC
SMILES,inhibition [1] [%],inhibition [2]
Cc1cc(C)nc(NC(=O)c2c(F)c(F)c(F)c(C(=O)Nc3cc(C)cc(C)n3)c2F)c1,19.3,48.3% (active)
NS(=O)(=O)c1ccc(NC(=O)COc2ccc(C(=O)c3ccc(F)cc3)cc2)cc1,-1.97,-2.94%
CCOc1ccc(NC(=O)c2ccccn2)cc1,-15.2,25.7%
CCOc1cccc(NC(=O)C2CC(=O)N(c3ccc(F)cc3)C2)c1 (centres undefined),6.75,-14.1%
CCOC(=O)c1ccc(-c2ccc(N3C(c4ccsc4)=Cc4ccc(F)cc4C3c3c[nH]c4ccc(C#N)cc34)cc2)cc1F (centres undefined),-3.42,33.6%
COc1cccc(NC(=O)Nc2nnc(CC(=O)Nc3ccccc3)s2)c1,-11,21.1%
O=C(COC(=O)c1ccc(Br)o1)NCC(=O)Nc1ccc(F)cc1,-21,-15.8%
CCN(CC)S(=O)(=O)c1cccc(-n2c(O)c(C=Nc3ccccc3C(=O)O)c3ccccc3c2=O)c1,-0.6,21.9%
CCOc1ccccc1OCCCCOc1ccccc1F,-9.29,-12.6%
O=C(c1ccccc1Nc1ccc(SC(F)F)cc1)N1CCCCCC1,2.12,4.87%
COc1cc(OC)nc(Nc2nc(C(N)Cc3ccc(F)cc3)cs2)n1 (centres undefined),-4.22,-0.34%
CCOC(=O)Cn1c(=O)c2c(nc(N3CCCCC3)n2Cc2ccccc2)n(C)c1=O,-5.76,4.93%
